Unmarked numbers belong to inactive results.
Legend:
[1] = tested on: Sporothrix brasiliensis CBS 133006; test: growth inhibition relative to untreated control; higher = more growth inhibition (more antifungal activity), active = 80 or more; extreme values may be limits of the assay; conditions: 1 µM; 48 h
Summary of the method: (§1)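 Yeast-form cells of the reference isolates (grown 7 days in brain heart infusion broth with 2% glucose at 36°C) were exposed at 1 x 10^5 CFU/ml to library compounds at a final 1 μM for 48 h at 35°C in 5% CO2. Growth was checked by visual inspection under an inverted light microscope and quantified by spectrophotometric readings. The value is percent growth inhibition relative to untreated control. Runs were in quadruplicate.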

[2] = tested on: Sporothrix schenckii ATCC 32286; test: as above; conditions: 1 µM; 48 h
Summary of the method: as §1

For `CCCn1c(NC(=O)c2ccc3ccccc3n2)nc2ccccc21`, the growth inhibition [1] was 3.5% and the growth inhibition [2] was 0%.

For `CC(C)NCC(=O)Nc1cccc(C(=O)Nc2cccc(C(F)(F)F)c2)c1`, the growth inhibition [1] was 11.5% and the growth inhibition [2] was 3.75%.

Compound `CC(=O)Nc1ccc(-c2noc(CC3CCCN(Cc4cccc(F)c4C)C3)n2)cc1` (configuration not stated) has a growth inhibition [1] of 10.2% and a growth inhibition [2] of 0.5%.

`Nc1ncc(Br)cc1-c1nc2cc(Cl)cnc2[nH]1` showed a growth inhibition [1] of 12% and a growth inhibition [2] of 19.2%.

`COc1ccc(-c2nnc3ccc(-c4cccc(C(C)C)c4)cn23)cc1OC` gave a growth inhibition [1] of 17% and a growth inhibition [2] of 16.8%.

`COc1cccc(CC(=O)N2CCC(n3c(C)nc4ccc(F)cc43)CC2)c1` showed a growth inhibition [1] of 7.5% and a growth inhibition [2] of 6.25%.

With `c1ccc(Oc2ccc(-c3cc(N4CCNCC4)[nH]n3)cc2)cc1` the growth inhibition [1] was 0% and the growth inhibition [2] was 4%.

For `CN(C)c1cc(NC(=O)Nc2ccccc2)c2ccccc2n1`, the growth inhibition [1] was 0% and the growth inhibition [2] was 0.75%.

Compound `O=C(C1CCN(c2nnnn2-c2ccccc2)CC1)N1CCc2ccccc2C1` has a growth inhibition [1] of 2.5% and a growth inhibition [2] of 3%.

For `Cc1ccc2nc(Cl)c(CNCc3cccs3)cc2c1`, the growth inhibition [1] was 0% and the growth inhibition [2] was 2.25%.

For `COc1ccc(Cl)cc1NC(=O)CN(C)C(=O)c1cnn(-c2ccccc2)n1`, the growth inhibition [1] was 14.5% and the growth inhibition [2] was 15.2%.

`CC(c1cc(Cl)cc(Cl)c1)N(C)c1ncc2c(N)nc(N)nc2n1` (configuration not stated) was tested, and the growth inhibition [1] was 11.2% and the growth inhibition [2] was 16.5%.

Work on `NC(=O)c1cc(Br)ccc1OCCOc1ccccc1` yielded a growth inhibition [1] of 23.5% and a growth inhibition [2] of 1.25%.

With `OC[C@H]1O[C@@H](n2c3ccc(Cl)cc3c3c(-c4cc5ccccc5o4)ncnc32)C(O)[C@H]1O` (some centres not stated) the growth inhibition [1] was 10.8% and the growth inhibition [2] was 18.8%.

Compound `Nc1ccc2ncnc(Nc3ccc(OCc4cccc(F)c4)c(Cl)c3)c2c1` has a growth inhibition [1] of 12.8% and a growth inhibition [2] of 8.25%.

`COc1cc2ncnc(NC3CCN(Cc4ccccc4)CC3)c2cc1OC` showed a growth inhibition [1] of 8% and a growth inhibition [2] of 0%.

With `O=C(Nc1ccc(N2CCNCC2)cc1)c1ccn2ncc(-c3cccc(Cl)c3)c2n1` the growth inhibition [1] was 12% and the growth inhibition [2] was 14.5%.

`N=C(N)c1ccc(-c2cc(-c3ccccc3)on2)cc1` showed a growth inhibition [1] of 7% and a growth inhibition [2] of 10.5%.

For `Cc1cc(Cl)ccc1NC(=O)CCc1ccc(S(=O)(=O)NCC(C)C)cc1`, the growth inhibition [1] was 9.75% and the growth inhibition [2] was 0%.

Compound `O=C(c1ccc(NCCO)cc1)C1C[C@H]1c1ccc(Cl)cc1` (some centres not stated) has a growth inhibition [1] of 2% and a growth inhibition [2] of 8.5%.

Compound `O=C(CN1CCOCC1)Nc1ccc2ncnc(Nc3ccc(OCc4cccc(F)c4)c(Cl)c3)c2c1` has a growth inhibition [1] of 8.25% and a growth inhibition [2] of 15.8%.

`CC1=Nc2ccc(Cl)cc2C(O)(c2ccc(C)cc2)N1CCN1CCCCC1` (configuration not stated) gave a growth inhibition [1] of 12.2% and a growth inhibition [2] of 1.25%.

For `Clc1cccc(CO[C@H]2CCc3ccccc3[C@@H]2n2ccnn2)c1`, the growth inhibition [1] was 15.8% and the growth inhibition [2] was 3%.

For `COc1ccc2nc(C)cc(OCC(=O)NCc3ccccc3)c2c1`, the growth inhibition [1] was 1.75% and the growth inhibition [2] was 14.8%.

Compound `N=C(N)Nc1ccc(-c2ccc(-c3ccc(NC(=N)N)cc3Cl)o2)c(Cl)c1` has a growth inhibition [1] of 19.8% and a growth inhibition [2] of 0%.

In the case of `c1ccc(-c2cc(N3CCCCC3)c3ccccc3n2)nc1`, the growth inhibition [1] is reported as 35.2% and the growth inhibition [2] is reported as 14.8%.

Compound `NCCCC(N)(C(=O)O)C(F)F` (configuration not stated) has a growth inhibition [1] of 13.5% and a growth inhibition [2] of 17.2%.

Work on `c1csc(-c2cnc3sc(NCC4CCOCC4)nn23)c1` yielded a growth inhibition [1] of 19.8% and a growth inhibition [2] of 8.75%.

In the case of `Cc1nc(-c2ccccn2)nc(N2CCC(Cc3ccccc3)C2)c1Cl` (configuration not stated), the growth inhibition [1] is reported as 63% and the growth inhibition [2] is reported as 13%.

Compound `COc1cccc(-c2nc3c(N4CCCC4)cccc3n2CC2CCCN2)n1` (configuration not stated) has a growth inhibition [1] of 0% and a growth inhibition [2] of 9.5%.

In the case of `c1coc(CNc2nc(N3CCCCC3)nc3ccccc23)c1`, the growth inhibition [1] is reported as 4.25% and the growth inhibition [2] is reported as 13.5%.

`CN(C)CCNC(=O)N1CCCN(c2ncnc3cc(-c4ccccc4)sc23)CC1` was tested, and the growth inhibition [1] was 10.5% and the growth inhibition [2] was 13.2%.

`COc1cc(C2=NCCN2)cc2cc(-c3ccc(C4=NCCN4)cc3)oc12` was tested, and the growth inhibition [1] was 17% and the growth inhibition [2] was 4.25%.

Work on `COC(=O)c1ccc(F)cc1NS(=O)(=O)c1cccc(-c2cnn(Cc3ccccc3)c2)c1` yielded a growth inhibition [1] of 12% and a growth inhibition [2] of 20.2%.

With `Cc1ccc(Oc2ccc(NC(=O)CNc3ccccc3N3CCCC3=O)cc2)cc1` the growth inhibition [1] was 0% and the growth inhibition [2] was 0%.

`COC(=O)c1c(NC(=O)c2c(F)c(F)c(F)c(F)c2F)sc2c1CCCCC2` was tested, and the growth inhibition [1] was 13.8% and the growth inhibition [2] was 0.75%.

In the case of `Clc1ccc(CN2CCN(C3=NCCN3)CC2)cc1Cl`, the growth inhibition [1] is reported as 18.8% and the growth inhibition [2] is reported as 17%.

`COc1cc(C2=NCCN2)ccc1-n1cc(-c2cccc(C3=NCCN3)c2)nn1` showed a growth inhibition [1] of 18.5% and a growth inhibition [2] of 5.5%.

With `Nc1nc2cc(-c3cncc(Oc4ccc(F)cc4)c3)ccc2[nH]1` the growth inhibition [1] was 8.5% and the growth inhibition [2] was 18.5%.

`COc1ccc(C(=N)N)cc1-c1cn(-c2ccc(C(=N)N)cc2)nn1` was tested, and the growth inhibition [1] was 51.8% and the growth inhibition [2] was 0%.

For `CC(C)(C)n1nc(Cc2cccc3ccccc23)c2c(N)ncnc21`, the growth inhibition [1] was 11% and the growth inhibition [2] was 0%.

With `CC(C)(C)c1cc(C(=O)Nc2cccnc2)cc(C(=O)Nc2cccnc2)c1` the growth inhibition [1] was 6% and the growth inhibition [2] was 4%.

For `CC(C)c1ncc(-c2ccncc2)c([C@H]2CC[C@H](CNC(=O)c3cccnc3)CC2)n1`, the growth inhibition [1] was 4.5% and the growth inhibition [2] was 8.25%.

In the case of `Cc1nc(-c2ccccn2)nc(N(C)CCc2ccccc2)c1Cl`, the growth inhibition [1] is reported as 80.8% (active) and the growth inhibition [2] is reported as 34.8%.

With `Oc1c(I)cc(I)c2cccnc12` the growth inhibition [1] was 99.5% (active) and the growth inhibition [2] was 94.5% (active).

`Cc1[nH]c2cc(F)cc(F)c2c(=O)c1-c1ccc(Oc2ccc(OC(F)(F)F)cc2)cc1` gave a growth inhibition [1] of 2.25% and a growth inhibition [2] of 9.5%.

With `O=C1COCc2ccc(Br)cc2N1Cc1ccc(C(F)(F)F)cc1` the growth inhibition [1] was 0% and the growth inhibition [2] was 2.75%.

For `COc1ccc(-c2onc(C(F)(F)F)c2-c2ccc(Cl)cc2)c(O)c1`, the growth inhibition [1] was 11.8% and the growth inhibition [2] was 6%.

With `O=C(Nc1nc(-c2ccccn2)cs1)C1CC1c1ccccc1F` (configuration not stated) the growth inhibition [1] was 9.5% and the growth inhibition [2] was 34.2%.

Work on `COc1ccccc1OCCCCn1c(C2CC2)nc2ccccc21` yielded a growth inhibition [1] of 7.75% and a growth inhibition [2] of 9.25%.

`Cc1ccc(-c2cc(C(=O)Nc3cccnc3)c3cc(Br)ccc3n2)cc1` gave a growth inhibition [1] of 25.2% and a growth inhibition [2] of 0%.

Work on `CN1CCN(c2cc(-c3ccc(F)cc3)nc(-c3ccncc3)n2)CC1` yielded a growth inhibition [1] of 7% and a growth inhibition [2] of 12.2%.

`O=C(Nc1c(O)cccc1-c1nc2c(C(=O)O)cccc2o1)c1cc(-c2ccccc2)on1` gave a growth inhibition [1] of 38.2% and a growth inhibition [2] of 3.75%.

For `O=C(Nc1nnc(-c2ccc(Cl)s2)o1)c1ccc(Cl)s1`, the growth inhibition [1] was 27.8% and the growth inhibition [2] was 42%.

Compound `NCC(c1cccs1)S(=O)(=O)c1ccccc1` (configuration not stated) has a growth inhibition [1] of 24.2% and a growth inhibition [2] of 0%.

`Cn1c(=O)c2c(S(C)(=O)=O)snc2n(C)c1=O` gave a growth inhibition [1] of 9% and a growth inhibition [2] of 13.2%.

For `CS(=O)(=O)c1ccc(C(=O)N(CC2CCCO2)c2nc3ccccc3s2)cc1[N+](=O)[O-]` (configuration not stated), the growth inhibition [1] was 27.2% and the growth inhibition [2] was 19%.

`Cc1cc2nc(NC(=O)C(C)(C)C)nc(Cl)c2n1Cc1ccc(Cl)cc1` showed a growth inhibition [1] of 14.8% and a growth inhibition [2] of 2.5%.

`Cc1ccc2oc(-c3cc(NC(=O)Cc4ccccc4)ccc3Cl)nc2c1` showed a growth inhibition [1] of 14.5% and a growth inhibition [2] of 11.2%.

`COc1ccc(OC(C)C(=O)Nc2ccc(Cl)cc2C)cc1` (configuration not stated) was tested, and the growth inhibition [1] was 10.5% and the growth inhibition [2] was 11.2%.

With `COc1cc(OC)cc(C(=O)NCC2Cc3cc(Cl)cc(-c4ccncc4)c3O2)c1` (configuration not stated) the growth inhibition [1] was 17.5% and the growth inhibition [2] was 2%.

Compound `CCC(NC(=O)c1ccccc1NC(=O)c1ccc(C)cc1)C(=O)OC` (configuration not stated) has a growth inhibition [1] of 10% and a growth inhibition [2] of 5.75%.

Compound `COc1cccc(-c2cc3c(Nc4cccnc4)nccc3[nH]2)c1` has a growth inhibition [1] of 4% and a growth inhibition [2] of 5%.

For `O=C(NCc1cc(Cl)cc(Cl)c1)c1c(C(F)(F)F)nc2ccccn12`, the growth inhibition [1] was 21.5% and the growth inhibition [2] was 11.2%.

`CN1CCC(NCc2cccc(-c3ccc(S(=O)(=O)NCc4ccccc4)cc3)c2)CC1` showed a growth inhibition [1] of 8% and a growth inhibition [2] of 13.5%.

With `CCN(CC)C(=O)N1CCN(C)CC1` the growth inhibition [1] was 4% and the growth inhibition [2] was 1%.

In the case of `CN1CCCC1CCO[C@](C)(c1ccccc1)c1ccc(Cl)cc1` (some centres not stated), the growth inhibition [1] is reported as 11.8% and the growth inhibition [2] is reported as 14.8%.

For `Cc1nnc(NC(=O)c2cn(-c3ccccc3)nc2-c2ccccc2C)o1`, the growth inhibition [1] was 1.5% and the growth inhibition [2] was 22.8%.

For `CCOc1ccc2cc(-c3nn(C(C)(C)C)c(N)c3C(N)=O)cnc2c1`, the growth inhibition [1] was 0% and the growth inhibition [2] was 2.5%.

With `CNC(=O)C1Cc2ccccc2N1C(=O)Cc1ccc(F)cc1` (configuration not stated) the growth inhibition [1] was 32.2% and the growth inhibition [2] was 3.25%.

`COc1ccc(Cn2cnc3c(-c4ccco4)nc(Cl)nc32)cc1` showed a growth inhibition [1] of 15.8% and a growth inhibition [2] of 17.8%.

`O=C(Nc1ccnc(-c2cccnc2)n1)c1cc(C(F)(F)F)cc(C(F)(F)F)c1` gave a growth inhibition [1] of 2.5% and a growth inhibition [2] of 0%.

With `O=C(Nc1cnc2ccccc2c1)c1cccc(-n2cnnn2)c1` the growth inhibition [1] was 0% and the growth inhibition [2] was 4.75%.

`COc1ccc(-c2cncc3ccc(C(=O)NCCCn4ccnc4)nc23)cc1` showed a growth inhibition [1] of 16% and a growth inhibition [2] of 16.5%.

For `O=C(OCc1ccccc1)N1CCC(c2cc(-c3ccncc3)c(-c3ccc(F)cc3)[nH]2)CC1`, the growth inhibition [1] was 5.25% and the growth inhibition [2] was 13.2%.

For `OCc1ccc(-c2cncc(Nc3cccc(Cl)c3)c2)cc1`, the growth inhibition [1] was 25.5% and the growth inhibition [2] was 6.75%.

Reference: the supplement of paper PMC7556523
